Assay results taken from PubChem BioAssay AID1159580 (chemical genetic matrix, 2015).
In all, about 5,500 compounds went through this assay and about 2,000 (36%) were called active. Not shown: some 18% with an inconclusive outcome. This is one part of the list. Unmarked numbers belong to inactive results. Cut-off read from the data, not from the text of the source: active = normalized growth mostly below about 0.91 (no sharp cut-off); inconclusive = no clear call, values can overlap the other calls; inactive = mostly above about 0.92.

Assay: chemical genetic growth profiling, strain panel (AID 1159580);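 note: tested at 20 µM; growth read once vehicle control cultures reached saturation at 30 °C; 1 = growth at the plate median or of vehicle wells; lower values mean less growth of the strain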
Conditions: S. cerevisiae deletion strains, growth OD
[1] = locus YAL040C, strain CLN3, hits give low values
[2] = locus YCL061C, strain MRC1 (second series), hits give low values
[3] = locus YDR363W, strain ESC2, hits give low values
[4] = locus YER002W, strain NOP16, hits give low values
[5] = locus YJR075W, strain HOC1, hits give low values
[6] = locus YMR307W, strain GAS1, hits give low values
[7] = locus YNL128W, strain TEP1, hits give low values
[8] = locus YNL175C, strain NOP13, hits give low values
[9] = locus YNL197C, strain WHI3, hits give low values
[10] = locus YNL224C, strain SQS1, hits give low values
[11] = locus YNL322C, strain KRE1, hits give low values
[12] = locus YOR083W, strain WHI5 (second series), hits give low values
[13] = locus YAL013W, strain DEP1, hits give low values
[14] = locus YGR078C, strain PAC10, hits give low values
[15] = locus YGR229C, strain SMI1, hits give low values
[16] = locus YMR263W, strain SAP30, hits give low values
[17] = locus YNL153C, strain GIM3, hits give low values
[18] = locus YPL055C, strain LGE1, hits give low values
[19] = locus YPL241C, strain CIN2, hits give low values
[20] = locus YDR150W, strain NUM1, hits give low values

SMILES | normalized growth [1] | normalized growth [2] | normalized growth [3] | normalized growth [4] | normalized growth [5] | normalized growth [6] | normalized growth [7] | normalized growth [8] | normalized growth [9] | normalized growth [10] | normalized growth [11] | normalized growth [12] | normalized growth [13] | normalized growth [14] | normalized growth [15] | normalized growth [16] | normalized growth [17] | normalized growth [18] | normalized growth [19] | normalized growth [20]
OC[C@H]1O[C@@H](n2cnc3c(Nc4ccccc4)ncnc32)C(O)[C@H]1O (some centres undefined) | 0.966 | 0.999 | 0.908 | 0.977 | 1.01 | 1.02 | 0.987 | 0.98 | 0.963 | 0.979 | 1.02 | 0.96 |  |  |  |  |  |  |  | 
C=CCN1CCc2cc(O)c(O)cc2C(c2ccccc2)C1 (centres undefined) | 1.06 | 0.979 | 0.994 | 1.02 |  | 1 | 1.02 | 1.02 | 1.02 | 1 | 0.966 | 1.02 | 0.95 | 1.01 | 0.917 | 1 | 1.01 |  |  | 
CN1CCc2c(cc(O)c(O)c2Cl)C(c2cccc(Cl)c2)C1 (centres undefined) | 1.07 | 0.945 | 0.962 | 1.01 | 0.837 (active) | 0.993 |  | 1 | 0.991 | 1.01 | 0.917 | 0.982 |  |  |  |  |  | 0.466 (active) | 0.927 (active) | 
C=CCN1CCc2c(cc(O)c(O)c2Cl)C(c2ccccc2)C1 (centres undefined) | 0.992 | 0.934 (active) | 0.891 | 0.996 |  | 0.993 |  | 0.981 | 0.904 | 1.04 | 0.754 (active) | 0.958 | 0.917 |  |  | 0.995 | 0.911 |  |  | 0.907 (active)
CN1CCc2cc(O)c(O)cc2C(c2ccccc2)C1 (centres undefined) | 1 | 0.997 | 1.02 | 1 |  | 0.998 | 1 | 1.01 | 1.01 | 1 | 1 | 1.01 | 1.02 |  |  | 1 | 1.01 |  | 1 | 
Oc1ccc(C2CNCCc3c2cc(O)c(O)c3Cl)cc1 (centres undefined) | 0.987 | 0.986 | 1.03 | 0.997 |  | 1.02 | 0.984 | 1 | 0.977 | 1.06 | 1.02 | 0.965 |  |  |  | 0.994 | 0.935 | 0.989 | 0.981 | 
Oc1cc2c(c(Cl)c1O)CCNCC2c1ccccc1 (centres undefined) | 0.985 | 0.985 | 0.977 | 0.978 | 0.875 (active) | 0.988 |  | 1.02 | 1.01 | 1.04 | 0.981 | 1.01 |  | 0.995 |  | 1.01 | 0.967 | 0.57 (active) | 0.981 | 0.925 (active)
C=CCN1CCc2c(cc(O)c(O)c2Br)[C@@H](c2ccccc2)C1 | 1.03 |  | 0.8 (active) | 1 |  |  |  | 1.04 | 0.98 | 1.02 |  | 0.987 |  |  |  |  | 0.945 |  | 0.122 (active) | 
CN1CCc2cc(Cl)c(O)cc2[C@@H](c2ccccc2)C1 | 1.01 | 1 | 1.01 | 1.04 |  | 0.993 |  | 1.01 | 0.995 | 1.01 |  | 1.03 |  |  | 1.03 |  | 1.02 | 0.995 |  | 
Cc1cccc(C2CN(C)CCc3c2cc(O)c(O)c3Cl)c1 (centres undefined) | 1.01 | 0.988 | 1 | 1.01 |  | 1.01 |  | 1.01 | 1.01 | 1.01 | 0.973 | 1.01 |  |  |  |  |  |  | 0.996 | 
